# KB-V1 MDR tox: KB-V1 MDR subline cytotoxicity | KB-V1 MDR cells viability, CellTiter-Glo, 72 h | 400,000 compounds, 3.4% hits | Potency, µM (doses to about 46.1 µM), usual class: cytotoxic | AID 1347076; further: nearly all actives have a fitted effect of over 60% in size
#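 Cytotoxicity toward P-gp-expressing KB-V1 cells was determined as loss of CellTiter-Glo luminescence after 72 h at 37 degrees C. Compounds were tested in quantitative HTS format across a concentration range, with curves fitted to normalized data.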
# KB-3-1 tox: KB-3-1 parental cell cytotoxicity | KB-3-1 viability, CellTiter-Glo ATP luminescence, 72 h | Potency, µM (highest dose often 46.1 µM), hits mostly cytotoxic | 400,000 compounds, 1.4% hits | AID 1347075; further: nearly all actives have a fitted effect of over 60% in size
#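 KB-3-1 parental drug-naive adenocarcinoma cells in DMEM/10% FBS, incubated 72 h at 37 C with pin-transferred compounds across a concentration series. Viability by CellTiter-Glo luminescence; concentration-response curves fitted after normalization.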
# SW480 rerep: DNA re-replication induction in SW480 cells; AID 624297; Potency, µM (highest dose often 46.1 µM), hits mostly activators; SW480 DNA re-replication, Hoechst DNA content imaging, 48 h; 340,000 compounds, 1.8% hits; further: nearly all actives have a fitted effect of over 55% in size
#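 DNA re-replication was detected as more nuclei of elevated Hoechst intensity after 48 hr exposure to compound (23 nL pinned per well of 250 cells).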
# MCF10A rereplic: induces DNA re-replication in MCF 10a normal breast cells | MCF 10A DNA re-replication, Hoechst nuclear intensity, 48 h | Potency, µM (highest dose often 46.1 µM), actives largely listed as activators | 350,000 compounds, 2.9% hits; further: nearly all actives have a fitted effect of over 50% in size
# ELG1 repair inh: inhibitors of ELG1-dependent DNA repair in HEK293T cells | 330,000 compounds, 2.3% hits | HEK293T ELG1-luciferase reporter, luminescence, 16 h; DNA damage induced by 5-fluorouridine | AID 504467 | Potency, µM (highest dose often 46.1 µM), actives largely listed as inhibitors; further: nearly all actives have a fitted effect of over 55% in size
#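 Reporter activity after DNA damage by 5-fluorouridine is monitored. Compound-treated cells incubate 16 hr at 37 °C, then ONE-Glo is added for 30 min before luminescence reading.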
# A number is an active result; 0 = inactive; ? = inconclusive; - = not tested or not shown. Sampled rows, rich in hits. Any-hit rate of the full collection: about 8.2%. The call rests on the fitted dose curve; in most records, active means well fitted curve in the direction sought with a large enough effect; inconclusive means small, poorly fitted or top-dose-only effect, or another doubt; inactive means no such curve, though single readings can be large; an effect the other way counts as inactive or inconclusive.
SMILES,KB-V1 MDR tox,KB-3-1 tox,SW480 rerep,MCF10A rereplic,ELG1 repair inh
COc1cccc(NC(=O)c2cc(-c3ccncc3)nc3c(C)cc(C)cc23)c1,0,0,0,0,?
CCOC(=O)c1cccc(NC(=O)CCS(=O)(=O)c2cccs2)c1,21µM,0,0,0,0
Cc1cccn2c(=O)c3cc(C(=O)NC4CCCC4)c(=N)n(Cc4ccc(F)cc4)c3nc12,0,0,4.61µM,2.31µM,0
O=C(/C=C/Sc1ccccc1)c1ccccc1,0,0,21µM,5.2µM,0
O=C(Nc1ccc(Cl)cc1)/C(=C/c1cccc(O)c1)c1nc2ccccc2s1,?,2.91µM,20.6µM,4.11µM,25.9µM
CC(C)c1ccc(NC(=S)NN(c2ccccc2)c2ccccc2)cc1,21µM,0,?,?,?
CC1(C(=O)NS(=O)(=O)c2ccc(F)cc2F)CCN1C(=O)c1ccccc1 (stereo unspecified),0,0,-,-,-
O=C1C2C3c4ccccc4C(c4ccccc43)[C@@H]2C(=O)N1c1nc(-c2ccccc2)cs1 (stereo partly specified),21µM,0,0,0,0
COc1cc(C(=O)NCCNc2nc3ccc(C)cc3cc2C#N)cc(OC)c1OC,0,0,?,?,14.6µM
O=C1C(F)=CC(COC(c2ccccc2)(c2ccccc2)c2ccccc2)OC1n1cc(F)c(=O)[nH]c1=O (stereo unspecified),?,?,7.3µM,2.6µM,-
O=C(O)COc1ccccc1/C=N/NC(=O)CNC(=O)c1ccco1,?,0,0,0,0
Nc1ccc2ccc(O)cc2c1,0,0,18µM,7.3µM,-
COc1ccc(C2c3ccc4ccccc4c3Oc3ncn(CCCO)c(=N)c32)cc1OC (stereo unspecified),?,?,18µM,18µM,0
CC(C)(C)C1CCC(OCC(O)CN2CCN(Cc3ccccc3)CC2)CC1 (stereo unspecified),0,0,15µM,0,0
COc1ccc(C)cc1-n1nnnc1SCC(=O)c1ccc2c(c1)OCCO2,?,0,0,0,0
Cc1ccc2c(c1)sc(-c1ccc(N(C)C)cc1)[n+]2C,0,1.84µM,13µM,11.6µM,?
O=C(c1cnn(C(=O)c2ccco2)c1)c1cc(F)ccc1O,0,0,0,0,?
COc1cc(NC(=O)COc2ccc(-n3ccnc3)cc2)cc(OC)c1,?,?,0,0,?
C/C(=N\O)C(C)(C)Nc1cccc(Br)c1,0,0,0,0,12µM
CN(C)c1cc[n+](CC(=O)c2ccc(-c3ccccc3)cc2)cc1,0,?,0,0,2.6µM
O=C(O)CSc1cc(C(=O)c2cc(F)ccc2O)cn2c(=O)c3c(-c4ccccc4)csc3nc12,0,0,0,13µM,0
COc1ccccc1NC(=O)CN1CCN(CC(=O)Nc2ccccc2Cl)CC1,0,0,0,0,0
C=C1C(=O)OC2C1C(OC(=O)C(C)=CC)CC(=C)C1C(O)C3OC3(C)C21O (stereo unspecified),0,0,20.6µM,13µM,-
Cc1ccc(NC(=O)c2ccc(CN3CCc4ccccc4C3)cc2)cc1,4.1µM,0,0,?,0
Clc1ncc(CN2CCN(c3ccccc3)CC2)s1,0,0,0,0,0
SMILES,KB-V1 MDR tox,KB-3-1 tox,SW480 rerep,MCF10A rereplic,ELG1 repair inh
CC(=O)Nc1ccc(-c2cc(-c3ccccc3)nc(-c3ccccc3)n2)cc1,0,0,0,?,?
COc1c(C(=O)Nc2ccc3[nH]c(=O)[nH]c3c2)cc2ccccc2c1Br,0,0,?,11µM,0
CCC(=O)NC(c1ccccc1OC)c1ccc2cccnc2c1O (stereo unspecified),?,10µM,0,0,4.1µM
Cc1ccc(C(=O)c2cc(C)sc2N)cc1,0,0,0,0,0
Cc1cccn2c(=O)c3cc(C(=O)NCCN4CCOCC4)n(C)c3nc12,?,0,?,?,0
C[C@H](CO)N1C[C@H](C)[C@H](CN(C)S(=O)(=O)c2cccc(F)c2)OCc2ccccc2-c2c(n(C)c3ccccc23)C1=O,0,23.1µM,-,-,-
